According to PubChem BioAssay AID1222 (Sanford-Burnham Center for Chemical Genomics, 2008):
Hit rate of the full screen: of about 190,000 compounds, fewer than 10 were called active. These entries were drawn from the full list. Measured potencies and affinities stand elsewhere. Unmarked numbers belong to inactive results.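 The calls were made as follows: active = EC50 below 50 µM in the dose-response confirmation; inactive = the rest.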

test: protection against thapsigargin-triggered cell killing – 384-well, CSM14.1, ATP luminescence, primary screen (AID 1222); conditions: CSM14.1 thapsigargin-induced death rescue, at 20 µM, active compounds read high;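 also: cell ATP read after overnight thapsigargin exposure of roughly 18 to 22 hours; reference of the scale not given here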

Row | Structure (SMILES) | cellular ATP content (survival) [%]
1 | COc1ccc(C2N(c3ccc(OC)cc3)C(=S)N3CCCN23)cc1 (stereo unspecified) | 3.3
2 | COc1ccccc1NC(=S)N(Cc1ccc(C)cc1)Cc1cccnc1 | 2.6
3 | Cc1ccc(C(=O)NNC(=O)CSc2nnc(-c3ccccc3)n2Cc2ccccc2)cc1 | -1.4
4 | O=C(CSc1ncnc2nc[nH]c12)N1CCN(c2ccccc2)CC1 | 0.6
5 | CC1CCN(CCC(=O)N/N=C/c2ccc([N+](=O)[O-])cc2)CC1 | -1.3
6 | CC(C)C(=O)c1cn(CC(=O)N2CCCc3ccccc32)c2ccccc12 | 0.1
7 | O=C(NC1CCCCC1)C(c1ccc2ncccc2c1)N(Cc1ccc(F)cc1)C(=O)c1cccs1 (stereo unspecified) | -1.3
8 | O=C(NC1CCCCC1)C(c1ccc2ncccc2c1)N(Cc1ccccc1)C(=O)c1cccs1 (stereo unspecified) | -2.1
9 | COc1ccc(CN(C(=O)c2nsc(Cl)c2Cl)C(C(=O)NC2CCCCC2)c2ccc(OC)cc2)cc1 (stereo unspecified) | -2.1
10 | O=C(NC1CCCCC1)C(c1ccc2ncccc2c1)N(Cc1ccc2c(c1)OCO2)C(=O)c1cccs1 (stereo unspecified) | -4
11 | O=C(NC1CCCCC1)C(c1ccc2ncccc2c1)N(Cc1ccco1)C(=O)c1ccc2c(c1)OCCO2 (stereo unspecified) | 14.1
12 | O=C(CCCC(=O)N(c1ccc2c(c1)OCCO2)C(C(=O)NC1CCCCC1)c1ccc(F)cc1)Nc1ccccn1 (stereo unspecified) | -0.3
13 | O=C(NC1CCCCC1)C(c1ccc2ncccc2c1)N(Cc1cccs1)C(=O)c1cccs1 (stereo unspecified) | -8.2
14 | COc1ccc(C(C(=O)NC2CCCCC2)N(C(=O)CCCC(=O)Nc2ccccn2)c2ccc3c(c2)OCCO3)cc1 (stereo unspecified) | 3.5
15 | OC(C#CCN1CCOCC1)(c1ccccc1)C1CC1 (stereo unspecified) | -0.9
16 | COc1ccc(C(CC(=O)O)NC(=O)Cc2ccccc2)cc1OC (stereo unspecified) | -3
17 | C=CCOc1ccc(C2CC(C)=NN2c2ccccc2)cc1 (stereo unspecified) | 6.2
18 | Cc1ccc2c(c1)nnn2C1CCN(CC(=O)NCc2ccccc2F)CC1 | 3.5
19 | COc1cc(C(C#N)N2N=C(c3ccccc3)CC2c2ccccc2)ccc1O (stereo unspecified) | 0.2
20 | CN(C)c1nc(N/N=C/c2ccccc2O)nc(Nc2ccc(F)cc2)n1 | -6.9
21 | Fc1cccc(Cc2noc(CN3CCC(c4ccncc4)CC3)n2)c1 | 1.8
22 | O=C(COc1ccc(Cl)cc1Cl)NCCCCc1ccccc1 | -2.7

Row | Structure (SMILES) | cellular ATP content (survival) [%]
23 | CS(=O)(=O)N1CCCC(C(=O)NCc2ccc(F)cc2)C1 (stereo unspecified) | 0.6
24 | CC(=O)Nc1sc2c(c1C(c1ccccn1)N1CCN(C)CC1)CCCC2 (stereo unspecified) | -0.7
25 | Cc1ccc(-c2nc(CSCC(=O)N3CCN(c4ccccn4)CC3)c(C)o2)cc1 | -0.2
26 | COc1ccccc1OCc1ccc(C(=O)NCC(C)C)o1 | 2.9
27 | COc1cccc(CN=C2Nc3ccccc3CS2)c1 | 0.2
28 | O=C(Nc1cc(C(F)(F)F)ccc1N1CCOCC1)c1cccc(F)c1 | 0.4
29 | O=C(Nc1ccccc1)c1nn(-c2ccccc2)c(=O)cc1C(F)(F)F | 2
30 | COc1ccccc1C(C)N(C)Cc1nc(COc2ccccc2)no1 (stereo unspecified) | -1.1
31 | COc1ccc(CCN(Cc2cccs2)S(=O)(=O)c2ccc(S(=O)(=O)N3CCCCCC3)cc2)cc1OC | -1.5
32 | O=C1c2cccc(OCC(=O)N3N=C(c4cccs4)CC3c3ccc(F)cc3)c2CCN1Cc1ccccc1 (stereo unspecified) | -2.7
33 | CN1CCc2c(OCC(=O)N3N=C(c4cccs4)CC3c3ccc(F)cc3)cccc2C1=O (stereo unspecified) | 1.4
34 | CC(C)OP(=O)(OC(C)C)C(Nc1ccccc1)c1ccccc1C(F)(F)F (stereo unspecified) | 2.8
35 | CCOC(=O)c1c(NC(=O)C[n+]2ccc(N(C)C)cc2)sc(C)c1C | -2
36 | Cn1cc(Cl)c(C(=O)NNC(=S)NC2CCCCC2)n1 | 1.1
37 | COC(=O)c1sc2ccccc2c1-n1cccc1C(=O)C(=O)Nc1ccc(OC)cc1 | 4.6
38 | COc1ccc(/C=C(/NC(=O)c2ccccc2)c2nc3ccc(Cl)cc3[nH]2)cc1OC | 1.1
39 | Cc1ccccc1NS(=O)(=O)c1cc(C(=O)N2CCc3ccccc3C2)ccc1C | 0.4
40 | CC(C)(C)C(=O)Nc1nc(=S)ss1 | 0
41 | CCn1c(NCc2ccc3c(c2)OCO3)nc2ccccc21 | -1
42 | CCOC(=O)c1cnc(-n2nc(C)cc2C)nc1Nc1ccc2c(c1)OCO2 | -1.2
43 | CCn1cc(C(=O)O)c(=O)c2cc(S(=O)(=O)N(C)C)ccc21 | -1.2
44 | O=C(Nc1ccc(N2CCOCC2)cc1)c1ccc(Cl)nc1 | -0.7

Row | Structure (SMILES) | cellular ATP content (survival) [%]
45 | CCOc1ccccc1NC(=O)COC(=O)C(CC)c1ccccc1 (stereo unspecified) | 0.7
46 | CCCCP(=O)(CCCC)c1ccccc1C(=O)O | -0.7
47 | O=C(OCc1cc(=O)n2c(n1)sc1ccccc12)c1ccc(O)cc1O | -1.2
48 | COc1ccc(NC(=S)Nc2ccc(S(N)(=O)=O)cc2)c(OC)c1 | -0.3
49 | CC(=O)c1c(C)nc2ccc(Br)cc2c1C(=O)O | 0.7
50 | COc1cccc(C2CC(c3cccs3)=NN2C(=S)Nc2ccccc2)c1OC (stereo unspecified) | 2.5
51 | COc1ccc(S(=O)(=O)N2CCC(C(=O)N3CCc4ccccc4C3)CC2)cc1Cl | 0.7
52 | CCOC(=O)c1cc2c(=O)n3ccccc3nc2n(Cc2ccccc2Cl)c1=N | -1.3
53 | CCCCNS(=O)(=O)c1ccc(S(=O)(=O)NCc2ccncc2)cc1 | -1.8
54 | Cc1nc(N2CCC(C(N)=O)CC2)c2c(-c3cccs3)csc2n1 | -2.2
55 | CCOC(=O)C1=C(C)Nc2ccccc2N=C1NC(=O)CCCN1C(=O)c2ccccc2C1=O | -1.5
56 | COc1cc([N+](=O)[O-])ccc1NC(=O)c1cccc(NC(=O)C(C)C)c1 | 2.2
57 | COC(=O)C1=NN(C(C)=O)C2(CC(=O)N(c3cccc(C)c3)C2=O)C1 (stereo unspecified) | -0.1
58 | CCN(C(=O)COc1ccccc1)C1CCCCC1 | -1.5
59 | O=C(Nc1nnc(-c2ccco2)o1)c1ccc2ccccc2c1 | 11.1
60 | Cc1cc(NC(=O)CCC(=O)N(CC(=O)NC2CCCC2)c2ccccc2)no1 | 0.5
61 | O=c1cc(COn2nnc3ccc(C(F)(F)F)cc32)nc2sccn12 | -1.8
62 | O=C(Nc1ccc2nc(-c3cccnc3)[nH]c2c1)C12CC3CC(CC(C3)C1)C2 | -3.6
63 | c1ccc(-c2nccc(-c3ccc(-n4cnc5ccccc54)cc3)n2)cc1 | -0.9
64 | Cc1ccc(/C(O)=C2\C(=O)C(=O)N(CCc3c[nH]c4ccccc34)C2c2cccnc2)cc1 (stereo unspecified) | 1.1
65 | CCN1C(=O)/C(=C/c2ccc(N3CCCC3)cc2)NC1=S | 0.3
66 | CCCN1C(=O)/C(=C/c2ccc(N3CCCC3)c(C)c2)NC1=S | -2

Row | Structure (SMILES) | cellular ATP content (survival) [%]
67 | O=C(COC(=O)CCNS(=O)(=O)c1ccc2c(c1)OCCO2)NC1CCCc2ccccc21 (stereo unspecified) | -0.1
68 | CCc1nnc(NC(=O)CCC(=O)NC2CCCCC2)s1 | -0.3
69 | CCCCNC(=O)Cc1ccc(Br)cc1 | 0.7
70 | CC1CCC2C(=O)N(c3ccc(Cc4ccncc4)cc3)C(=O)C2C1 (stereo unspecified) | 0.4
71 | CC1(C(=O)NCCN2CCOCC2)C=CC2(CCCCC2)N1C(=O)c1ccccc1 (stereo unspecified) | -4.5
72 | CC(=O)OCc1cc(-c2nn(C)c(=O)c3ccccc23)ccc1C | 1.5
73 | O=C(N/N=C/c1ccccc1OC(F)F)C1=COCCO1 | 0.4
74 | O=S1(=O)C=CC(Sc2nc3ccccc3[nH]2)C1 (stereo unspecified) | 7.3
75 | Cc1ccc(S(=O)(=O)N2CCN(C(C)CC(=O)O)CC2)cc1 (stereo unspecified) | -0.8
76 | O=C(OCCCC(=O)N1CCOCC1)c1ccccc1 | -1
77 | COc1cc(CN(C(=S)NCC(=O)NC2CCCC2)C2CCCC2)cc(OC)c1OC | 0.8
78 | CCOc1ccc(Nc2nc(Cc3nnc(SCC(=O)NC4CCCCC4)n3C)cs2)cc1 | -0.1
79 | COc1ccc(C(=O)OCC(=O)N(C)C2CCS(=O)(=O)C2)cc1S(=O)(=O)N1CCCc2ccccc21 (stereo unspecified) | 1.7
80 | COc1ccc2c(c1)N(C(=O)CSc1n[nH]c(C)n1)C(C)(C)C=C2C | 5.3
81 | COc1ccc(/C=C/C(=O)OCC(=O)Nc2cc(C(F)(F)F)ccc2Cl)cc1 | -2.1
82 | Cc1cc(C)c(C(=O)CN2C(=O)NC3(CCCCC3)C2=O)cc1C | -0.6
83 | COc1ccc(S(=O)(=O)Oc2cccc(/C=N/N=C3/NC(=O)C(CC(=O)O)S3)c2)cc1 (stereo unspecified) | 7.5
84 | CCCN1CCC(NC(=O)Nc2cc(Cl)ccc2OC)CC1 | 0.1
85 | CC(=O)N1CCN(c2ccc([N+](=O)[O-])c(NCc3cccnc3)c2)CC1 | -0.8
86 | N#Cc1cc(-c2ccccc2)nc(Oc2ccc(Cl)cc2)n1 | -1.2
87 | CCCn1nc2cc(C(=O)NCc3ccc(OC(F)(F)F)cc3)ccc2c1OCC | -1.1
88 | Cc1ccc(S(=O)(=O)c2nc(-c3ccccc3)oc2NCc2cccnc2)cc1 | 3.8

Row | Structure (SMILES) | cellular ATP content (survival) [%]
89 | Cc1ccc(Nc2nc(-c3ccc(S(=O)(=O)N4CCOCC4)cc3)cs2)cc1Cl | -1.8
90 | CC(C)(C)N/N=C/c1c(O)n(-c2ccc(Cl)cn2)c(=O)c2ccccc12 | -1.2
91 | O=C(Nc1cccc(C2OCCCO2)c1)c1cccs1 | -3.3
92 | O=C(c1ccc2ccccc2c1)c1c[nH]cc1-c1ccccc1 | 0.1
93 | CC12COC3(C(=O)Nc4ccccc4)CC1CCC32C (stereo unspecified) | 0.2
94 | Cc1ccccc1NC(=O)C12CC3CCC1(C)C3(C)CO2 (stereo unspecified) | 3.2
95 | CN(C1CCCCC1)S(=O)(=O)c1ccc(NC(=O)CCC(=O)O)cc1 | -1.8
96 | O=C(N[C@@H](Cc1ccccc1)C(=O)O)c1cccnc1 | -0.2
97 | O=[N+]([O-])c1ccc(Nc2nc(Cl)nc(NCCO)n2)cc1 | -0.9
98 | Cc1ccc(S(=O)(=O)N2CCN(C(=O)CSc3nnc(C)c(=O)[nH]3)CC2)cc1 | 0.3
99 | O=C(NC(=S)N1CCN(c2ccccn2)CC1)c1ccco1 | -0.1
100 | COc1ccccc1NC(=O)C/C(C)=N/NC(=O)COc1c(Br)cc(Br)cc1OC | 2.1
101 | CCC(=O)N1CCc2cc(S(=O)(=O)CCC(=O)Nc3ccc(CC)cc3)ccc21 | -3.3
102 | O=c1[nH]c(CSc2nnc(-c3ccccc3)n2C2CCCCC2)nc2ccccc12 | 0.3
103 | CC1C(c2ccccc2)=[N+]([O-])C2(CCCCC2)N1O (stereo unspecified) | -0.2
104 | Cn1c(=O)c2c(nc(CN3CCN(Cc4ccccc4)CC3)n2CCN2CCOCC2)n(C)c1=O | 2.6
105 | CCOc1ccccc1-n1c(SCC(=O)Nc2nccs2)nnc1-c1ccoc1C | 1.4
106 | O=c1[nH]c(CCC2CCCC2)nc2ccccc12 | -3.1
